In the library only some 2.8% were active in any assay of this set; here they are far more common.
Mcl-1 Bim block: disrupts Bim peptide binding to human Mcl-1. Q07820. Bead-based flow cytometry, Bim peptide-Mcl-1 binding. inhibition, % at 10 µM. 0.1% of 190,000 active; in the data active = inhibition above about 40%;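 note: 0% = no compound tracer wells and 100% = peptide blocker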
Target sequence (Q07820 whole entry, looked up): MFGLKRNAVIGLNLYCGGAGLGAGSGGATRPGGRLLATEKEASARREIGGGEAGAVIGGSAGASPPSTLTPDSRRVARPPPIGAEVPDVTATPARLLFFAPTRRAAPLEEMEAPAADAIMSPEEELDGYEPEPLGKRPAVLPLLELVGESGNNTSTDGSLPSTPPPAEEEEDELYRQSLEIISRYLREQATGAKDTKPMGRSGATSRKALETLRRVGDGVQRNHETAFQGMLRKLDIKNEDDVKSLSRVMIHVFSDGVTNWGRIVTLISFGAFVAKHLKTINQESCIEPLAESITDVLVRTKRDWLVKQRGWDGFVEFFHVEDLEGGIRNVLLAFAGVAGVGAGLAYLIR
TNF death inh: TNF-alpha cell death inhibition in Jurkat FADD-/- cells. AID 463075. Jurkat FADD-/- TNF necroptosis rescue, ATP luminescence, 24 h; 0 = TNF only, 100 = no-TNF cells. 0.068% of 220,000 active. activation (protection from cell death), % at 10 µM;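 active = activation, meaning protection from cell death, of at least 50% relative to plate controls; inactive = activation below 50%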;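 note: necroptosis triggered by 40 ng/mL TNF-alpha added together with compound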
Mcl1-Bid inh: disrupts binding of human Mcl-1 to Bid peptide | AID 1021 | TR-FRET Mcl-1/Bid-Dy647 peptide binding, 1536-well | 0.97% of 220,000 active | Q07820 | inhibition, % at 21.7 µM;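 active = compounds that cut the binding signal by more than half at the single screening dose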;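 note: His-tagged Mcl-1 with europium anti-His antibody binding Bid BH3 peptide; 0% = Mcl-1 plus peptide wells and 100% = peptide-only wells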
L929 necroptosis: blocks zVAD induced death of L929 cells | L929 zVAD necroptosis rescue, ATP luminescence, 24 h; with zVAD 60 µM | viability rescue, % at 10 µM | 0.38% of 220,000 active | AID 1377;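 active = activation, scaled between plate controls, above about 75%, limit read from the data; inactive = activation under that limit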;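 note: 0% = zVAD with DMSO and 100% = DMSO alone without zVAD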
Calpain2 inh: calpain II (pig) inhibition; 0.37% of 220,000 active; inhibition, % at 16 µM; purified calpain II, fluorogenic peptide substrate, 30 min;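 active = inhibition above about 50%, limit read from the data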
Mcl1 Noxa PPI: disrupts binding of human Mcl-1 to Noxa peptide; Q07820; TR-FRET Mcl-1/Noxa peptide binding, 2 h; inhibition, % at 21.7 µM; 1.5% of 220,000 active;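 active = compounds that cut the protein-peptide binding signal by more than 50% relative to plate controls in a single-dose test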;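 note: His-tagged Mcl-1 with rhodamine Noxa BH3 peptide and terbium anti-His antibody; 0% = Mcl-1 plus Noxa peptide wells and 100% = peptide-only wells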
Starred values were filed as active, the others as inactive; nt = not tested or not shown.

SMILES | Mcl-1 Bim block | TNF death inh | Mcl1-Bid inh | L929 necroptosis | Calpain2 inh | Mcl1 Noxa PPI
O=C(O)CCN1C(=O)/C(=C\c2ccc(-c3nc4ccccc4s3)o2)SC1=S | 25.0 | -1.2 | 95.0* | 0.0 | -115.5 | 102.2*
O=C(COC(=O)c1cc(Cl)ccc1[N+](=O)[O-])NCc1ccc(Cl)cc1Cl | -4.0 | 0.9 | -3.9 | 0.5 | 57.1* | 10.1
O=C(CCOc1ccccc1)Nc1ccc(S(=O)(=O)N2CCCC2)cc1 | -3.0 | -1.4 | -14.3 | 0.1 | 56.9* | -2.0
Cc1ccc(C(=O)Nc2cccc(C(F)(F)F)c2)cc1NC(=O)c1cnnc2ccccc12 | nt | 1.5 | 30.6 | 72.2 | -25.8 | -8.5
NC(=O)c1c(NC(=O)CN2C(=O)NC(Cc3ccccc3)C2=O)sc2c1CCC2 (centres undefined) | nt | 1.9 | -12.3 | -0.3 | 2.5 | 34.5
O=C(O)CC(NC(=O)COc1ccccc1)c1cccc([N+](=O)[O-])c1 (centres undefined) | 3.0 | 0.1 | -19.0 | 0.6 | -4.0 | 20.7
Cc1ccc(NC(=O)C2C(C(=O)O)C3C=CC2C32CC2)cc1 (centres undefined) | -3.0 | -2.3 | -11.4 | 0.9 | -0.6 | -8.7
Clc1ccc2nc(CN3CCCc4ccccc43)cn2c1 | -4.0 | 3.7 | 100.3* | 1.1 | 7.4 | 47.0
C[C@@H](NC(=O)c1nc[nH]c1C(=O)N[C@@H](CCCCNC(=O)OC(C)(C)C)C(=O)OC(C)(C)C)c1ccccc1 | 2.0 | 1.3 | -15.9 | 1.6 | 60.6* | -78.5
COc1cc(/C=C2\SC(c3ccc(C)cc3)=NC2=O)cc(OC)c1OC | -6.0 | 1.0 | -2.7 | 0.4 | 0.7 | nt
CCOCCCNC1=C(Cl)C(=O)c2ccccc2C1=O | nt | -5.1 | -17.4 | -0.2 | 25.1 | 63.9*
COc1ccc(NC(=O)c2cc(C3CC3)on2)c(OC)c1 | -3.0 | 1.7 | 85.3* | 1.3 | 14.3 | -5.3
O=C(COc1ccccc1Cl)NC(=O)NC1CCCC1 | -4.0 | 57.4* | -36.7 | 0.8 | -0.8 | 10.6
O=[N+]([O-])c1cc(Br)c(OCc2nnc(-c3ccccc3)o2)c(Br)c1 | -2.0 | -0.1 | -17.0 | 1.9 | -8.4 | -9.5
COc1cc(C(=O)NC2=C(C#N)CCC2)cc(OC)c1OC | 0.0 | -0.6 | -26.1 | 2.9 | -1.7 | 8.2
Cc1nn(-c2ccccc2)c(Cl)c1C1C(C#N)=C(N)Oc2c1c(C)nn2-c1ccccc1 (centres undefined) | -2.0 | -1.2 | -26.2 | -0.1 | -31.3 | 60.1*
O=C(Cn1cc2c(n1)CCCCC2)Nc1c(F)c(F)cc(F)c1F | -1.0 | 0.6 | -4.6 | 0.0 | -14.6 | 11.9
CCO[C@@H]1OC(C(=O)N2CCN(C)CC2)=C[C@H](c2coc3ccccc3c2=O)[C@H]1CCCO | -3.0 | -1.0 | -8.4 | -0.1 | 6.1 | -7.6
O=C(COC(=O)Cn1cnc2ccccc2c1=O)Nc1ccccc1Sc1ccc(Cl)cc1 | -6.0 | 0.8 | 10.2 | 2.0 | 16.4 | 6.3
COc1ccc(-c2[nH]ncc2CN2CCCC(C(=O)c3ccc(OC)cc3OC)C2)cc1 (centres undefined) | -3.0 | 3.0 | -41.8 | 0.4 | -23.1 | 10.6
Cc1ccccc1NC(=O)Cc1nnc(NC(=O)Nc2ccccc2F)s1 | nt | 4.0 | -7.5 | 0.6 | 11.5 | 7.9
O=C(NCCO)c1ccc2nc(-c3ccco3)c(-c3ccco3)nc2c1 | 14.0 | -3.5 | -28.0 | -0.9 | -263.0 | 92.2*
COc1cc(C(C)=O)ccc1OCCN1CCC(Cc2ccccc2)CC1 | -1.0 | 2.5 | 0.3 | -0.7 | 1.4 | 7.9
COc1ccc(CCN=C(N)NS(=O)(=O)c2ccccc2)cc1OC | -5.0 | 1.4 | -3.0 | 1.3 | 2.3 | 12.4
CC1CCN(c2ccc(NC(=O)Cc3ccccc3)cc2)CC1 | 0.0 | 0.9 | -12.4 | 1.5 | 13.7 | 86.6*
SMILES | Mcl-1 Bim block | TNF death inh | Mcl1-Bid inh | L929 necroptosis | Calpain2 inh | Mcl1 Noxa PPI
COC(=O)c1ccc(COc2ccccc2/C=N/NS(=O)(=O)c2ccccc2)cc1 | 0.0 | -19.2 | -22.4 | 0.5 | -21.0 | -1.4
O=c1c2ccccc2nc(SCc2nc(-c3ccccc3)no2)n1-c1ccc(F)cc1 | -1.0 | 1.1 | -8.7 | 1.7 | 12.1 | 10.7
CCCc1nnc(SCC(=O)N2CCOCC2)n1C | 0.0 | 0.2 | -9.9 | 0.4 | -22.5 | -17.6
O=[N+]([O-])c1cccc(-c2nc3ccc([N+](=O)[O-])cc3[nH]2)c1 | 2.0 | -1.4 | 10.1 | 1.2 | -45.9 | 58.1*
COc1cc(/C=C2\SC(=N)N(c3ccc(F)cc3)C2=O)ccc1O | 0.0 | -5.1 | -18.0 | 44.0 | -30.8 | 53.2*
O=C(Nc1ccc(N2CCCCCC2)cc1)c1ccccc1Cl | -2.0 | -3.3 | -60.5 | 9.0 | 20.6 | 51.6*
CC(NC(=O)C1CCC(CNS(=O)(=O)c2ccccc2)CC1)c1ccc2c(c1)OCCO2 (centres undefined) | -3.0 | 2.8 | 9.8 | 2.0 | 18.5 | 7.0
N#C/C(C(=O)NCc1ccccc1)=C1/N=C(NC(=O)c2cccs2)c2ccccc21 | -5.0 | -6.1 | -20.6 | 3.7 | -21.7 | -66.1
Cc1cc(C)c(OCC(=O)Nc2nnc(-c3ccco3)o2)c(C)c1 | 0.0 | -0.6 | -45.3 | 0.7 | 11.8 | 0.0
Cc1ccc(C)c(/C=N/Nc2ccccn2)c1 | 2.0 | 3.8 | -23.1 | 53.5 | 10.9 | 13.6
NC(=S)Nc1ccc(F)cc1F | nt | 0.3 | 77.1* | -0.5 | 18.3 | -12.1
COC(=O)c1cc2n(n1)CCN(Cc1ccccc1Cl)C2=O | 0.0 | -1.5 | -19.1 | -0.2 | 3.8 | -0.2
CCc1ccc(OCc2nnc(SCCN3CCOCC3)n2CC)cc1 | -1.0 | -2.9 | 57.7* | 0.0 | 9.5 | 34.4
Cc1cc(C(=O)NC2CCCc3ccccc32)no1 (centres undefined) | 46.0* | 1.1 | -6.5 | -0.2 | -2.4 | 14.4
CN(C)/C=C/C(=O)c1ccc(-c2ccc(Cl)cc2Cl)o1 | -1.0 | -0.6 | -15.9 | 1.1 | 10.8 | 25.9
O=C(COc1ccc([N+](=O)[O-])cc1)Nc1ccc(CN2CCOCC2)cc1 | -2.0 | 0.7 | 36.6 | 5.1 | 47.1 | 8.1
COc1ccc(/C(O)=C2/C(=O)C(=O)N(CCCN(C)C)C2c2ccc(C)o2)cc1Cl (centres undefined) | 0.0 | -0.5 | 2.6 | 0.4 | 4.4 | -4.5
Cc1ccc(Cn2c(NCCCn3ccnc3)nc3c2c(=O)n(C)c(=O)n3C)cc1 | 1.0 | 0.4 | -33.1 | 0.1 | -37.1 | 1.6
CCN=c1scc(C)n1/N=C/c1cc(Br)c(O)c(OC)c1 | 2.0 | -0.7 | -16.6 | 1.6 | -51.6 | 62.6*
O=C(CSc1ncnc2c1cnn2-c1ccccc1)Nc1ccccc1 | 0.0 | -3.3 | -34.1 | 0.8 | 18.4 | 7.8
CCCC(=O)NC(=S)Nc1ccc(S(=O)(=O)Nc2ccc(OCC)cc2)cc1 | 0.0 | 3.7 | -11.9 | 7.9 | 25.4 | 19.0
COc1ccc(-c2cnn3c4c(c(C)nc23)CCN4C(C)C)cc1OC | -2.0 | -3.0 | -37.5 | 0.6 | -147.9 | 12.0
c1coc(-c2nc3ccccc3nc2-c2ccco2)c1 | 9.0 | -1.9 | -39.0 | 23.8 | -324.7 | 84.8*

High-throughput results as filed in PubChem BioAssay.
